# Compound activity (PubChem BioAssay)
# A selection: hits, their analogues and other compounds. The true share with any hit is near 2.9%.
# ZTA counter: counter-screen for EBNA-1 inhibitors: inhibitors of Epstein-Barr virus ZTA; ZTA-DNA binding, fluorescence polarization; 320,000 tested, 0.15% active; AID 2234; inhibition, % at 11 µM; P03206; in the data active = inhibition above about 33%
# PAFAH1B3 FP inh: PAFAH1B3 (human) inhibition; Q15102; recombinant PAFAH1B3, FP-rhodamine probe, fluorescence polarization; inhibition, % at 3.39 µM; 340,000 tested, 0.28% active; AID 492972;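 active = inhibition above the screen-wide average of all tested compounds plus 3 SD, cut at about 25% in these data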;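 also: 0% = enzyme with DMSO only and 100% = wells lacking PAFAH1B3 protein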
# Target sequence (Q15102 whole entry, looked up): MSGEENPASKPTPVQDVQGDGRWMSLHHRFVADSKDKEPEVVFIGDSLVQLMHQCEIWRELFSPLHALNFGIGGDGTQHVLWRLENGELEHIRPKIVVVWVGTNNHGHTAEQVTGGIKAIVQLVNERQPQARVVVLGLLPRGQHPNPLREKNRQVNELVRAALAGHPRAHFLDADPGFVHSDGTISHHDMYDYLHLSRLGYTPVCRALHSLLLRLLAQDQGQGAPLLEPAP
# EBNA-1 inhibitor: blocks EBNA-1 binding to DNA; inhibition, % at 14.8 µM; AID 1950; 300,000 tested, 0.34% active; EBNA-1 DNA binding, fluorescence polarization; in the data active = inhibition above about 28%
# PAFAH1B2 FP inh: PAFAH1B2 (human) inhibition; recombinant PAFAH1B2, FP-rhodamine activity probe, fluorescence polarization; AID 492953; 340,000 tested, 1.2% active; P68402; inhibition, % at 3.39 µM;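 active = inhibition above the mean of all tested compounds plus 3 SD, cut at about 24% in these data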;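 also: 0% = enzyme with DMSO and 100% = wells lacking PAFAH1B2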
# Target sequence (P68402 whole entry, looked up): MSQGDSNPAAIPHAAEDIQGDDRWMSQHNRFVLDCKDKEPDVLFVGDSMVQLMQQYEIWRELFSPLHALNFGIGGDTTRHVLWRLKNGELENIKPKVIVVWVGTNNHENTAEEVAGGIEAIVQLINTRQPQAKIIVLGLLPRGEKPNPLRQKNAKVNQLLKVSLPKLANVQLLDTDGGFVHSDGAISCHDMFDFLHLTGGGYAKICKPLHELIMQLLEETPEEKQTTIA
# PAFAH2 FP inh: PAFAH2 (human) inhibition | Q99487 | recombinant PAFAH2, FP-rhodamine activity probe, fluorescence polarization | inhibition, % at 3.39 µM | 340,000 tested, 0.99% active | AID 492956;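 active = inhibition above the mean over all tested compounds plus 3 SD, cut at about 30% in these data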;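 also: inhibitors block probe labeling of enzyme so polarization drops; 0% = enzyme with DMSO and 100% = wells lacking PAFAH2 protein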
# rCAG RNA binder: molecules binding r(CAG) RNA repeats | r(CAG) RNA repeat, TO-PRO-1 dye displacement fluorescence | inhibition, % at 3 µM | 370,000 tested, 1.3% active | AID 651821;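 active = inhibition above the plate cutoff, the mean of all test compounds on that plate plus 3 SD, cut at about 35% in these data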;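 also: 0% = DMSO alone and 100% = 100 µM mitoxantrone as full dye displacement; higher means more dye released from RNA so lower well fluorescence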
# EBNA-1 confirm: EBNA-1 (EBV) inhibition, confirmation. shares compounds with EBNA-1 inhibitor. inhibition, % at 14.8 µM. 830 tested, 35% active. Recombinant EBNA-1 DBD, Cy5-DNA fluorescence polarization;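 active = mean inhibition across replicates above a set limit taken from the earlier primary screen, cut at about 28% in these data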;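 also: plate controls were EBNA-1 protein with DMSO for no effect and wells lacking EBNA-1 for full effect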
# ZTA DNA inh trip: counter-screen for EBNA-1 inhibitors: Epstein-Barr virus ZTA inhibitors, triplicate. shares compounds with EBNA-1 inhibitor. Zta-ZRE DNA binding, Cy5 fluorescence polarization. inhibition, % at 11.1 µM. 830 tested, under 10 active;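 active = mean inhibition over triplicates above a set limit taken from the primary EBNA-1 screen, cut at about 37% in these data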;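 also: purified full length Zta protein with Cy5 labeled ZRE DNA probe; 0% = Zta with DMSO and 100% = wells lacking Zta protein; inhibitors lower polarization by freeing the labeled DNA probe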
# The depositor's hits bear a star; . = no result given.
SMILES,ZTA counter,PAFAH1B3 FP inh,EBNA-1 inhibitor,PAFAH1B2 FP inh,PAFAH2 FP inh,rCAG RNA binder,EBNA-1 confirm,ZTA DNA inh trip
Cc1sc2nc(COC(=O)CNC(=O)c3ccc(F)cc3Cl)[nH]c(=O)c2c1C,.,.,.,.,.,3,.,.
Cc1ccc(S(=O)(=O)N(C(=N)N)c2nc(N(C)C)nc(N(C)C)n2)cc1,6,4,31*,1,-4,5,5,5
COc1ccc(Nc2nc(NCc3ccco3)nc(N)c2[N+](=O)[O-])cc1,17,.,39*,.,.,4,12,1
NS(=O)(=O)c1ccc(NC(=O)COC(=O)/C(=C/c2cccs2)c2cccs2)cc1,10,-8,64*,-1,-23,23,60*,13
COc1ccc(-c2noc(C3CCCN(C(=O)Nc4ccc5c(c4)OCO5)C3)n2)cc1 (stereo unspecified),.,.,.,.,.,5,.,.
CCOC(=O)N=S(=O)(Oc1ccc([N+](=O)[O-])cc1)c1ccccc1 (stereo unspecified),3,4,137*,3,11,-5,-5,-1
Cc1ccc(N2C(=O)CC(N(CCc3ccccc3)C(=S)Nc3ccc(N(C)C)cc3)C2=O)cc1 (stereo unspecified),10,6,57*,1,2,18,18,-3
O=C(NCCc1c[nH]c2ccccc12)OCc1cn(Cc2c(F)cccc2F)nn1,.,.,.,.,.,2,.,.
CCOC(=O)[C@@]12CCC3=C1N(CCC3)C(=O)[C@H](CC(=O)NCc1ccccc1)C2,.,.,.,.,.,0,.,.
Cc1ccc(NC(=S)NCCSc2ccc(Cl)cc2)cc1,-14,13,-11,13,0,1,.,.
CCNc1ccc(C(=O)OC(C(=O)NC(N)=O)C(C)C)cc1[N+](=O)[O-] (stereo unspecified),0,10,33*,1,-2,-1,-11,-5
O=C(Nc1ccc(Oc2ccc3c(c2)C(=O)N(c2ccc(O)cc2)C3=O)cc1)c1cccs1,22,-69,28*,-42,-68,4,55*,13
O=C(NCCc1nc2ccccc2[nH]1)c1ccc(Cl)c([N+](=O)[O-])c1,-12,7,-2,7,-14,2,.,.
COC(=O)CCCCCCCC(=O)Nc1nnc(C(F)(F)F)s1,8,3,5,2,6,-3,.,.
COc1ccc(Cn2ccc3ccc(-c4ccc5ccn(C(=O)c6ccccc6OC)c5c4)cc32)cc1,.,.,.,.,.,15,.,.
NC(=O)c1cc(-c2ccccc2)sc1NC(=O)Cc1ccc(S(=O)(=O)N2CCOCC2)s1,-5,-2,31*,-1,-6,26,53*,3
COc1ccc(N2CC(O)=C(c3nc(-c4ccc(F)cc4)cs3)C2=N)cc1Cl,0,3,8,0,14,6,.,.
C[C@H]1CCC[C@@H](O)CC(=O)c2c(O)cc(O)cc2CC(=O)O1,.,.,.,.,.,1,.,.
Cc1ccc(OCCN(C)C(=O)C2CCC(=O)N(CCCN3CCCC3=O)C2)cc1 (stereo unspecified),0,10,0,0,8,-6,.,.
COc1ccc(-n2nnnc2SCC(=O)c2ccc3c(c2)OCCO3)cc1,-7,-6,28*,-2,-15,2,25,15
Cc1ccc(NC(=O)CN2C(=O)N/C(=C/c3cccn3-c3ccc(C(=O)O)cc3)C2=O)cc1,23,24,37*,10,53*,56*,16,40*
NS(=O)(=O)c1ccc(NC2=CC(=O)C(=O)c3ccccc32)cc1,0,19,2,2,13,18,.,.
CCOc1ccc2oc(C(=O)OCC(=O)NC(=O)NC3CCCC3)c(C)c2c1,-13,0,13,3,0,1,.,.
N#Cc1c2ncn(CC(=O)c3ccc(Br)cc3)c(=O)c2c2n1CCC2,8,9,29*,9,-3,0,136*,5
COc1ccc(CC(/C=C/c2ccc(F)cc2)c2ccccc2)cc1 (stereo unspecified),.,.,.,.,.,4,.,.
SMILES,ZTA counter,PAFAH1B3 FP inh,EBNA-1 inhibitor,PAFAH1B2 FP inh,PAFAH2 FP inh,rCAG RNA binder,EBNA-1 confirm,ZTA DNA inh trip
Cc1ccc2nc(-c3cccc(NC(=O)c4ccc5c(c4)OCCO5)c3)oc2c1,19,-17,35*,-6,-14,5,23,7
CC(=O)C1=CCC(c2ccc(Cl)cc2)N(S(=O)(=O)c2ccccc2)C1 (stereo unspecified),.,.,.,.,.,-1,.,.
O=C(NCc1ccco1)C1CC(c2ccccc2C(F)(F)F)=NO1 (stereo unspecified),-1,-1,-17,3,7,5,.,.
C(=N\Nc1nc(N2CCCC2)nc(N2CCCC2)n1)/c1ccccc1OCc1ccccc1,-16,-2,38*,-2,-8,-3,24,-2
CCOc1ccc(NC(=O)C(=O)N/N=C\c2ccc(CNS(=O)(=O)c3ccccc3)o2)cc1,-14,-40,63*,-10,-21,2,58*,-2
Cc1cc(Br)cn2c(Cc3ccccc3C(F)(F)F)c(-c3ccco3)nc12,.,.,.,.,.,32,.,.
COc1cc(/C=N\n2cnnc2)ccc1OCC(=O)Nc1ccc(C)cc1,15,-1,8,-1,-7,-2,.,.
COc1ccc(CNC(=O)Nc2ccc(C)cc2C)cc1,0,-3,63*,-2,-3,0,28*,-1
Cc1[nH]cnc1/C=N\NC(=O)c1cccc(S(=O)(=O)N(C)C)c1,.,.,.,.,.,1,.,.
O=C(CCc1ccccc1)N[C@H]1[C@H](OC(=O)c2cccnc2)CCC[C@@]12C(=O)N(Cc1ccccc1)c1ccccc12,.,.,.,.,.,6,.,.
O=C(Nc1cc(F)cc(F)c1)c1ccc(NCCc2ccccc2)c([N+](=O)[O-])c1,11,10,74*,5,9,-3,5,7
Cc1ccc(-n2c(=O)c3ccc(C(=O)NCc4ccco4)cc3n(Cc3ccccc3C#N)c2=O)cc1,-12,3,50*,-3,-12,4,22,12
CCN(CC(=O)Nc1c(F)cccc1F)C(=O)c1ccc(N2CCCC2)c([N+](=O)[O-])c1,-8,4,-3,1,0,-6,.,.
Cc1ccc(Cn2cc(CN3CC=CS3(=O)=O)nn2)cc1,.,.,.,.,.,1,.,.
CC(COc1cccc(Br)c1)CN1CCC(C(O)(c2ccccc2)c2ccccc2)CC1 (stereo unspecified),.,.,.,.,.,3,.,.
CCC(C(=O)Nc1ccccc1N1CCCC1)c1cccc(C)c1 (stereo unspecified),.,.,.,.,.,1,.,.
O=c1/c(=C\c2cc([N+](=O)[O-])cc([N+](=O)[O-])c2O)sc2nc3ccccc3n12,7,1,27*,4,14,.,28*,25
C[C@H]1CCCN1c1ccc2c(c1)O[C@H]1CCN(C1)S2(=O)=O,.,.,.,.,.,5,.,.
